Screening results deposited in PubChem by National Center for Advancing Translational Sciences (NCATS).
This is a sample that favours compounds with a hit; in the whole collection about 12% have one here.
HP1b binding inh: HP1-beta chromodomain-methylated histone interaction inhibition | AlphaScreen HP1-beta / biotin-H3K9me3 peptide binding | Potency, µM (top dose mostly 114 µM), most hits filed as inhibitors | 390,000 tested, 0.56% active; further: nearly all actives have a fitted effect of over 70% in size
Target sequence (P83916 whole entry, looked up): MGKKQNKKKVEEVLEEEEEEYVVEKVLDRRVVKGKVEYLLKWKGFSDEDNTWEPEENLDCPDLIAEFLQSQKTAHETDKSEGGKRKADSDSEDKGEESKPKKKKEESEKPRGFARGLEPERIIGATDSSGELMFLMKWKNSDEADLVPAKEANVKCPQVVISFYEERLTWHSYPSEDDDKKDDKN
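HP1-beta protein (50 nM final) preincubated 30 min at room temperature with biotinylated H3(1-18)K9me3 peptide (50 nM) in PBS pH 7.4, 0.01% Tween-20, then compound added for 30 min. AlphaScreen streptavidin donor/nickel chelate acceptor beads (10 ug/mL final), 30 min dark, luminescence read.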
BAZ2B inh: inhibitors of human BAZ2B bromodomain. AID 504333. AlphaScreen BAZ2B-H3K14Ac peptide displacement. 360,000 tested, 4.4% active. Q9UIF8. Potency, µM (top dose mostly 114 µM), hits mostly inhibitors; further: nearly all actives have a fitted effect of over 60% in size
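AlphaScreen displacement: compounds (up to 110uM) incubated 30 min at room temperature with a preformed 50 nM BAZ2B/50 nM biotinylated H3K14Ac peptide complex in PBS pH 7.4 with Tween-20. Donor and acceptor beads at 10 ug/mL final added, 20 min light-protected before reading.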
L3MBTL1 block: inhibitors of human L3MBTL1 | AlphaScreen L3MBTL1–H3K9me1 peptide binding | Q9Y468 | AID 485360 | 230,000 tested, 0.66% active | Potency, µM (highest dose often 57.1 µM), most hits filed as inhibitors; further: nearly all actives have a fitted effect of over 60% in size
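AlphaScreen assay: L3MBTL1 (50 nM final) was preincubated 30 min at room temperature with biotinylated H3(1-15)K9me1 peptide (75 nM final), then 30 min with library compounds; streptavidin donor and nickel chelate acceptor beads (10 ug/mL final) added, 30 min dark.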
G9a inh: inhibitors of human histone lysine methyltransferase G9a; G9a H3K9 monomethylation, AlphaScreen, 2 h; Potency, µM (titrated, usually from 102 µM), hits mostly inhibitors; 350,000 tested, 8.8% active; further: nearly all actives have a fitted effect of over 75% in size
Target sequence (Q96KQ7 913-1193 limits assumed): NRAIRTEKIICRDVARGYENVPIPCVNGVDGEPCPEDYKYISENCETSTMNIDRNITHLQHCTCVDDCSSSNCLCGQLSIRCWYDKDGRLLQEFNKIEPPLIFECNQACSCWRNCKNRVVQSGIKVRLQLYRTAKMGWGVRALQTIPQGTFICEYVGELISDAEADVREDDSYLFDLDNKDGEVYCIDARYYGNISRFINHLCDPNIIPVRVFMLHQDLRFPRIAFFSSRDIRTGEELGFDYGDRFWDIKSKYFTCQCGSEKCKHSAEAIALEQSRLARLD
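Enzyme 20 nM + cpd, 15 min RT; add b-H3K9 pep 500 nM / SAM 20 uM; 2 h RT; anti-H3K9me1 Ab 0.5 ug/mL + SA donor / anti-rabbit acceptor beads 20 ug/mL each, 10 min; AlphaScreen read.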
JMJD2A Tudor inh: inhibitors of human JMJD2A Tudor domain | Potency, µM (top dose mostly 114 µM), most hits filed as inhibitors | 390,000 tested, 4.4% active | AlphaScreen JMJD2A-Tudor / H3K4me3 peptide binding | O75164 | AID 504339; further: nearly all actives have a fitted effect of over 50% in size
Sfp inh: Sfp phosphopantetheinyl transferase inhibition | AID 1490 | Potency, µM, usual class: inhibitors | Q9F4F7 | 310,000 tested, 3.5% active | Biochemical Sfp PPTase activity, qHTS;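 further: the enzyme is Sfp with the accession as filed and its product quenches rhodamine fluorescence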
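Reaction rates are the 30-min fluorescence difference (ex 525, em 598 nm) in wells containing 15 nM Sfp, 5 uM rhodamine-CoA and 12.5 uM BHQ-2-YbbR at pH 7.6 with 10 mM MgCl2.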
Hits are given with their value; i = inactive; ? = inconclusive; nt = no result given; ! = repeats disagree; [ ] = another dose, or the depositor's remark. The call rests on the fitted dose curve; in most records, active means well fitted curve in the direction sought with a large enough effect; inconclusive means small, poorly fitted or top-dose-only effect, or another doubt; inactive means no such curve, though single readings can be large; an effect the other way counts as inactive or inconclusive.

SMILES	HP1b binding inh	BAZ2B inh	L3MBTL1 block	G9a inh	JMJD2A Tudor inh	Sfp inh
Cc1ccc(-c2csc3n[nH]c(=S)n23)cc1	?	28µM	i	1.4µM	1.1µM	13µM
O=C(OCCC12CC3CC(CC(C3)C1)C2)c1ccc(NCc2cc(O)ccc2O)cc1	?	nt	nt	nt	25.1µM	nt
O=C1OCCC1N(C(=O)C1CC1)c1cccc(Cl)c1 (stereo unspecified)	nt	nt	nt	nt	nt	i
Cc1cc(C)cc(NC(=O)c2sc3nc[nH]c(=O)c3c2C)c1	i	i	nt	i	i	nt
O=C(NC(=S)Nc1ccc(CN2CCOCC2)cc1)c1ccc(-c2ccc(Br)cc2)o1	i	i	i	nt	i	i
Cc1sc(N/N=C/c2cc([N+](=O)[O-])ccc2O)nc1-c1ccccc1	i	i	i	i	22.4µM	i
c1ccc2nc3c(nc2c1)CCc1nonc1-3	i	i	i	i	i	i
Cc1ccc(-c2cn3c(n2)sc2cc(C(=O)NCCC4=CCCCC4)ccc23)c(C)c1	i	i	nt	i	i	nt
CC1S/C(=N/N=C2CCC(C(C)(C)C)CC2)NC1=O (stereo unspecified)	i	56µM	i	i	i	i
O=c1cc(-c2ccccc2)oc2c1ccc1ccccc12	nt	nt	nt	nt	nt	44.7µM
Cc1cccc(NC(=O)c2oc3ccccc3c2NC(=O)Cc2coc3cc(C)cc(C)c23)c1	i	i	nt	i	i	nt
Clc1cc2cccnc2c2ncccc12	i	3.5µM	10µM	?	i	nt
CCCCC(=O)OCc1cc(=O)n2nc(C3CCCCC3)sc2n1	i	i	nt	i	i	nt
O=S(=O)(N/N=C\c1cccnc1)c1ccccc1	i	i	i	10µM	i	i
CN(C)c1ccc(/C=C(\NC(=O)c2ccccc2)C(=O)NCc2cccnc2)cc1	i	i	nt	40µM	i	i
COc1ccc(NC(=O)c2ccc3c(c2)NC(=O)CS3)cc1	i	i	i	?	56µM	nt
COc1ccc(NC(=O)c2cc(C(C)=O)n3ccccc23)cc1	i	i	nt	i	i	nt
CCN(CC(=O)Nc1cccc(S(=O)(=O)N(C)c2ccccc2)c1)Cc1ccccc1	i	i	i	i[12.7 µM]	i	nt
CC(C)C(=O)N(Cc1ccc2c(c1)OCO2)Cc1ccccn1	i	?	i	40µM	56µM	i
CCc1cccc(OCCCCNCCO)c1	i	56µM	nt	10µM	i[11.4 µM]	i
COc1ccc(OC)c(N(C)S(=O)(=O)c2ccc3c(c2)NC(=O)CC(=O)N3)c1	i	i	nt	i	i	nt
S=C(Nc1ccccc1)N1CCN(C/C=C/c2ccccc2)CC1	i	i	i	?	i	i
C=CCc1cc(C)ccc1OCCOCCn1ccnc1	28µM	32µM	i	10µM	3.2µM	i
Cc1nnc(NC(=O)CSc2nc3[nH]ncc3c(=O)[nH]2)s1	i	i	nt	35.5µM	i	i
Cc1cc(C)c(S(=O)(=O)NCC(c2ccco2)N2CCN(c3ccccc3)CC2)c(C)c1 (stereo unspecified)	i	i	nt	i	i	nt
S=C(c1cn(CCOc2ccccc2)c2ccccc12)N1CCCC1	i	i	i	35µM	i	?
COc1ccc(N=C2S/C(=C\c3ccc(Cl)c([N+](=O)[O-])c3)C(=O)N2CCN(C)C)cc1	16µM	16µM	nt	?	35µM	40µM
O=C(c1ccc(S(=O)(=O)N2CCCCC2)cc1)N1CCN(c2ccccc2)CC1	i	i	nt	i[12.7 µM]	i	i
Oc1cccc(Nc2ccccc2)c1	i	?	i	i[0.501 µM]	i	nt
O=S(=O)(CCC(F)=C(F)F)c1nnnn1C1CCCCC1	nt	nt	nt	nt	nt	i
